# Source: PubChem BioAssay
# Most compounds without a hit are left out; they make up all but 6.7% or so of the library.
# Pf Dd2 inh = P. falciparum Dd2 growth inhibitors, primary screen, SYBR Green fluorescence, single dose replicates; 72 h; hits give low values; activity change, % at 10 µM; 94,000 compounds, 2.3% hits; AID 1159554, 2015; in the data active means activity change below about -80%; inconclusive means no clear call, values can overlap the other calls
# C diff growth = C. difficile growth inhibitors, primary screen, HTS | Clostridium difficile clinical isolate growth, OD600, 24 h; hits give low values | growth activity, negative = inhibition, % at 16 µg/mL (by protocol) | 86,000 compounds, 0.25% hits | AID 1259249, 2017;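 active means mean growth activity at or below -80% and every replicate also at or below -80%; inconclusive means mean at or below -80% but some replicate above -80%; inactive means mean growth activity above -80%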;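 further: 0% = DMSO wells and -100% = levofloxacin 16 µg/mL wells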
# T cruzi growth-1 = T. cruzi intracellular proliferation inhibitors, primary screen, cell-based, beta-gal Tulahuen parasites, NIH3T3 host, luminescence; T. cruzi beta-gal in NIH3T3, GalScreen luminescence, 90 h; inhibition, % at 8.34 µM; 77,000 compounds, 5.9% hits;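 active means mean inhibition above about 93%, with at least 55% of replicates each passing it, limit read from the data, passing the limit was not always enough; inconclusive means only one of those two conditions holds; inactive means neither condition holds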
# T cruzi growth-2 = T. cruzi intracellular proliferation inhibitors, confirmation, cell-based, NIH3T3 host, beta-gal parasite, luminescence, cherry-pick. 5,600 compounds, 72% hits. inhibition, % at 8.35 µM. shares compounds with T cruzi growth-1. T. cruzi beta-gal in NIH3T3, GalScreen luminescence, 90 h;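 active means mean replicate inhibition above about 95% and at least 55% of replicates individually reaching it, limit read from the data; inconclusive means only one of the two criteria is met; inactive means neither criterion is met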
# T cruzi growth-3 = inhibitors of intracellular T. cruzi replication, confirmation, NIH3T3 host cells, beta-gal parasites, cherry-pick, set 2; shares compounds with T cruzi growth-1; T. cruzi beta-gal in NIH3T3, GalScreen luminescence, 90 h; inhibition, % at 2.09 µM; 5,600 compounds, 21% hits; AID 651740, 2012;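 active means mean inhibition above about 95%, with at least 55% of replicates also reaching it, limit read from the data; inconclusive means meets just one of the two conditions; inactive means meets neither condition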;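 further: plate controls were neutral control median for no effect and positive control median for full effect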
# NIH3T3 tox = cytotoxicity in mouse NIH/3T3 fibroblasts, confirmation, cytotoxicity control for T. cruzi proliferation inhibitor project, cell-based, cherry-pick, single point; NIH/3T3 viability, CellTiter-Glo ATP luminescence, 90 h; cytotoxicity (signal decrease), % at 8.35 µM; 5,600 compounds, 14% hits; shares compounds with T cruzi growth-1;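 active means mean signal decrease across replicates above about 35% based on untreated-well scatter, with enough replicates individually passing, limit read from the data; inconclusive means no rule stated though some were filed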;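 further: 0% = median of neutral control wells and 100% = median of positive control wells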
# 3T3 cytotox 2 = NIH/3T3 fibroblast cytotoxicity, confirmation, cytotoxicity control, cell-based, cherry-pick, single point, set 2; shares compounds with T cruzi growth-1; NIH/3T3 viability, CellTiter-Glo ATP luminescence, 90 h; inhibition, % at 24.9 µM; 5,600 compounds, 56% hits; AID 651744, 2012;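 active means mean loss of cell viability signal at or above a set limit, and enough replicates individually reaching it; inconclusive means meets only the mean limit or only the replicate share; inactive means meets neither condition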;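 further: 0% = median of neutral control wells and 100% = median of positive control wells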
# * hit, by the source's call; ? = inconclusive; . = no result given.
SMILES,Pf Dd2 inh,C diff growth,T cruzi growth-1,T cruzi growth-2,T cruzi growth-3,NIH3T3 tox,3T3 cytotox 2
CN(C)C(=O)c1cccc(-c2ccc3c(c2)[C@@H]2[C@@H](CCN2C(=O)C2CCC2)[C@@H](CO)N3)c1,-44.5,0.4,.,.,.,.,.
C[C@H](CO)N1C[C@H](C)[C@@H](CN(C)Cc2ccc(Cl)c(Cl)c2)OCc2cn(nn2)CCCC1=O,-0.2,1.2,16.7,.,.,.,.
C[C@@H]1CN([C@H](C)CO)C(=O)c2cc(C#Cc3ccccc3F)cnc2O[C@@H]1CN(C)S(=O)(=O)c1ccccc1,-36.3,-11.3,115.6*,98.5*,64.1,22.0,68.4*
C[C@H]1CN([C@@H](C)CO)S(=O)(=O)c2ccc(C#Cc3ccccc3)cc2O[C@@H]1CN(C)C(=O)Cc1ccccn1,-78.1,-10.2,105.4*,104.9*,35.4,21.1,50.6*
CN1CCN(C(=O)C[C@@H]2CC[C@@H]3[C@H](COc4ccc(NC(=O)c5cscn5)cc4C(=O)N3C)O2)CC1,-0.8,1.2,-6.2,.,.,.,.
C[C@@H]1CN([C@@H](C)CO)C(=O)Cc2cc(NS(=O)(=O)c3ccc(Cl)cc3)ccc2O[C@@H]1CN(C)S(=O)(=O)c1ccc(F)cc1,-12.8,-1.4,66.2,.,.,.,.
C[C@@H]1CN([C@@H](C)CO)C(=O)c2cccc(N(C)C)c2O[C@@H]1CN(C)C(=O)Nc1cccc2ccccc12,-83.0*,-1.6,63.0,.,.,.,.
COCCN(C[C@@H]1N[C@@H](CO)[C@@H]1c1ccc(-c2cccc(F)c2)cc1)C(C)=O,1.7,-9.5,104.6*,101.5*,38.8,-22.0,13.8
CC(C)NC(=O)N(C)C[C@H]1Oc2cc(C#Cc3cccc(F)c3)ccc2S(=O)(=O)N([C@@H](C)CO)C[C@H]1C,-42.1,-5.8,100.0,.,.,.,.
CC(=O)Nc1ccc2c(c1)C(=O)N(C)[C@@H]1CC[C@@H](CC(=O)NCC3CCCCC3)O[C@H]1CO2,15.9,-2.6,99.1*,9.5,29.2,1.7,-5.6
Cn1cnc(S(=O)(=O)N2CCCCN3[C@H](C2)[C@@H](c2ccc(C#CC4CC4)cc2)[C@@H]3CO)c1,21.5,-4.4,53.1,.,.,.,.
O=C(c1cccc(F)c1)N1CCCCN2[C@H](CO)[C@@H](c3ccc(-c4ccccc4)cc3)[C@@H]2C1,-20.0,5.2,105.7*,106.4*,?,-6.8,59.2*
O=C(c1cccc(F)c1)N1CCCCN2[C@@H](CO)[C@@H](c3ccc(-c4ccc(F)cc4)cc3)[C@@H]2C1,-21.1,58.8,67.3,.,.,.,.
C[C@@H]1CN([C@H](C)CO)S(=O)(=O)c2ccc(C3=CCCC3)cc2O[C@@H]1CN(C)C(=O)Cc1ccncc1,-49.3,2.0,81.7,.,.,.,.
O=C([C@@H]1[C@@H](CO)[C@@H]2Cn3c(ccc(-c4ccncc4)c3=O)[C@H]1N2Cc1ccccc1)N1CCOCC1,13.9,-2.7,1.0,.,.,.,.
CC(C)NC(=O)N(C)C[C@@H]1Oc2cc(C#Cc3ccc(F)cc3)ccc2S(=O)(=O)N([C@H](C)CO)C[C@@H]1C,-29.4,-5.4,110.9*,97.3*,?,10.8,10.4
COc1cccc(C#Cc2ccc3c(c2)O[C@H](CN(C)C(=O)c2ccccn2)[C@@H](C)CN([C@@H](C)CO)S3(=O)=O)c1,-77.5,3.9,107.7,.,.,.,.
Cc1noc(C)c1NC(=O)Nc1ccc2c(c1)C(=O)N([C@H](C)CO)C[C@H](C)[C@@H](CN(C)Cc1ccccc1)O2,14.2,-1.2,-6.2,.,.,.,.
CC(C)NC(=O)Nc1ccc2c(c1)C(=O)N([C@@H](C)CO)C[C@@H](C)[C@H](CN(C)C(=O)Nc1ccc(C(F)(F)F)cc1)OCCCC[C@@H](C)O2,-28.7,-0.5,102.2*,102.4*,8.6,14.0,6.9
C[C@@H]1CCCCO[C@@H](CN(C)C(=O)Nc2ccc(F)cc2)[C@@H](C)CN([C@H](C)CO)C(=O)c2cc(NC(=O)Nc3ccccc3)ccc2O1,71.9,9.2,-5.4,.,.,.,.
C[C@H]1CN([C@@H](C)CO)S(=O)(=O)c2ccc(C#CCC3CCCC3)cc2O[C@@H]1CN(C)C(=O)CN(C)C,-71.8,4.1,121.7,.,.,.,.
C[C@H](CO)N1C[C@H](C)[C@@H](CN(C)S(=O)(=O)c2ccccc2F)Oc2cc(-c3ccncc3)ccc2S1(=O)=O,-18.4,3.7,.,.,.,.,.
O=C(c1ccncc1)N1CC(=O)N2[C@H](C1)[C@@H](c1ccc(/C=C/c3ccccc3)cc1)[C@@H]2CO,-3.1,-13.3,.,.,.,.,.
Cc1cccc(-c2ccc([C@@H]3[C@@H](CO)N4CCCCN(C(=O)NC(C)C)C[C@@H]34)cc2)c1,6.4,-8.2,91.7,.,.,.,.
C[C@H]1CN([C@@H](C)CO)C(=O)c2cccc(NC(=O)c3cnccn3)c2O[C@@H]1CN(C)Cc1ccccc1,-9.0,1.4,43.8,.,.,.,.
SMILES,Pf Dd2 inh,C diff growth,T cruzi growth-1,T cruzi growth-2,T cruzi growth-3,NIH3T3 tox,3T3 cytotox 2
C[C@H](CO)N1C[C@H](C)[C@H](CN(C)C(=O)CCC(F)(F)F)OCc2cn(nn2)CCCC1=O,10.4,-0.8,-4.1,.,.,.,.
COc1ccc(NC(=O)Nc2ccc3c(c2)CC(=O)N([C@@H](C)CO)C[C@@H](C)[C@H](CN(C)S(=O)(=O)c2ccc(F)cc2)O3)cc1,-0.8,-4.4,9.5,.,.,.,.
Cc1cccc(S(=O)(=O)N2C[C@@H]3[C@H](c4ccccc42)[C@@H](CO)N3CC2CCOCC2)c1,-7.4,2.4,23.9,.,.,.,.
C[C@H]1CCCCO[C@@H](CN(C)Cc2ccc(C(F)(F)F)cc2)[C@@H](C)CN([C@@H](C)CO)C(=O)c2cc(NC(=O)Nc3ccc(C(F)(F)F)cc3)ccc2O1,-83.4*,18.9,?,?,113.2*,38.2*,-0.5
CN(C)CC(=O)N1CC[C@@H]2[C@H]1c1cc(-c3ccccc3F)ccc1N(C)[C@@H]2CO,-15.7,-1.4,112.8*,101.6*,19.3,-7.8,24.4*
C[C@@H]1CN([C@H](C)CO)C(=O)c2cc(NS(=O)(=O)c3ccc(F)cc3)ccc2O[C@@H](C)CCCCO[C@@H]1CN(C)S(=O)(=O)c1ccc(Cl)cc1,-60.8,21.1,98.7,.,.,.,.
C[C@@H]1CN([C@H](C)CO)C(=O)c2cc(-c3cccc(C(=O)N(C)C)c3)cnc2O[C@@H]1CN(C)S(=O)(=O)c1ccccc1,6.6,1.4,.,.,.,.,.
Cc1noc(C)c1NC(=O)Nc1ccc2c(c1)C(=O)N([C@@H](C)CO)C[C@@H](C)[C@H](CN(C)C(=O)Nc1ccc(F)cc1)OCCCC[C@H](C)O2,6.5,-2.4,-3.3,.,.,.,.
